Test results as given in PubChem BioAssay (NCI).
The panel holds about 79,000 compounds, 15% with a hit somewhere; the sample as a whole holds those more often. Calls of active or inactive are those of the source. No stated cut-off is given here; in the data, active means growth inhibition above about 70%; inactive means the rest.

Assay: NCI Yeast Anticancer Drug Screen. Data for the mlh1 rad18 strain (AID 175)
Details: S. cerevisiae mlh1 rad18 strain growth inhibition; at 50.0 µM (retest, dose inferred, filed as 5.0); active compounds read high
Procedure, shortened: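 Inhibition values reflect reduced growth of mutant yeast versus vehicle-treated controls following compound exposure; the mutations affect DNA damage repair.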

SMILES | growth inhibition
CCCCCCCCCCCCCCCBr | 18% (inactive)
CCCCCCCCCCCC(=O)OCC(C)C | -8% (inactive)
O[Si](O)(c1ccccc1)c1ccccc1 | 95% (active)
O=C(c1ccccc1)C(C(=O)c1ccccc1)c1ccc2ccccc2n1 | -3% (inactive)
O=C1C=CC(=O)N1c1ccccc1[N+](=O)[O-] | 100% (active)
CCCCCCCCCCCC(O)=C1C(=O)CC(O)CC1=O (stereo not given) | 96% (active)
OCCc1cccc2ccc3ccccc3c12 | 66% (inactive)
O=C1C(=O)C(Cl)=C(Cl)C(Cl)=C1Cl | 98% (active)
O=C1C=CC2C(=O)c3ccccc3C(=O)C2=C1 (stereo not given) | 67% (inactive)
O=C(N(c1ccc(Cl)cc1)c1ccc(Cl)cc1)C(Cl)(Cl)Cl | 74% (active)
COc1cccc2c1S(=O)(=O)C(c1ccccc1)=CC2=O | 99% (active)
COc1cc(-c2nn3c(=O)n(-c4ccc(Cl)cc4)c(=O)nc3s2)cc(OC)c1OC | 3% (inactive)
O=[N+]([O-])C1(CO)COC(CCc2ccccc2)OC1 (stereo not given) | 3% (inactive)
COc1ccc(C(=O)CCc2c[nH]c3ccccc23)c(O)c1 | 79% (active)
CC/C(=C(\CC)c1ccc(OCCN2CCOCC2)cc1)c1ccc(OCCN2CCOCC2)cc1 | 72% (active)
CCCCCCCCCCCN1C(=O)c2ccccc2S1(=O)=O | 95% (active)
CCCCCCCCCCCC(=O)NN | 82% (active)
CCN1CCC(O)(/C=C/c2ccccc2)C(C(=O)/C=C/c2ccccc2)C1 (stereo not given) | 93% (active)
NC(=S)NNCCC(=O)Nc1ccccc1C(F)(F)F | 7% (inactive)
NS(=O)(=O)c1ccc(N=Cc2c3ccccc3nc3cc(Cl)ccc23)cc1 | 38% (inactive)

SMILES | growth inhibition
Nc1ccc(O)c(=O)cc1 | 15% (inactive)
Oc1ccc[nH]c1=S | 12% (inactive)
COc1cccc2c1C(=O)c1c(O)c3c(c(O)c1C2=O)C[C@@](O)(/C(C)=N/NC(=O)c1ccc(Cl)c(Cl)c1)C[C@@H]3OC1CC(N)C(O)C(C)O1 (stereo not given in full) | 99% (active)
O=C1c2ccccc2C(=O)c2c1ccc(O)c2O.[Cu] | 94% (active)
CCC(=O)C(C(=O)CC)c1c(OC(=O)c2ccccc2)ccc(O)c1C(=O)OC | 30% (inactive)
CC(C)CCCC(C)C1CCC2(C)C3=CCC4C(C)(CCC(O)C4(C)C)C3=CCC12C (stereo not given) | 97% (active)
CCNC(=O)COc1ccc(Cl)cc1Cl | 2% (inactive)
CCN1CCC(O)(/C=C/c2ccc(Cl)c(Cl)c2)C(C(=O)/C=C/c2ccc(Cl)c(Cl)c2)C1 (stereo not given) | 97% (active)
Nc1ccc(-c2ccc(N)cc2S(=O)(=O)O)c(S(=O)(=O)O)c1 | -4% (inactive)
COc1ccc2c(c1)CCc1c(-c3noc4c3CCc3cc(OC)ccc3-4)noc1-2 | 10% (inactive)
Cc1ccc(NC(=S)N(CCC#N)C2CCCCC2)cc1C | -28% (inactive)
COc1ccc2c(c1)CC1c3c(ccc(OC)c3O)CC2N1C (stereo not given) | 61% (inactive)
CCN(CC)CCCC(C)Nc1c2ccccc2nc2c(C)cc(Br)cc12 (stereo not given) | 69% (inactive)
O=C(O)c1cc2ccc3cccc4ccc(c1)c2c34 | 94% (active)
CCOC(=O)NC(=S)Nc1ccsc1 | 0% (inactive)
CC(C)CCC(C)(C)c1cc(O)ccc1O | 99% (active)
COc1ccc(C(c2cc3c(cc2O)OCO3)N2CCOCC2)c(OC)c1OC (stereo not given) | 63% (inactive)
CCOC(=O)C1=C(C)NC(C)=C(C(=O)OCC)C1c1c(-c2ccccc2)noc1C | 61% (inactive)
O=C(CCl)Oc1ccc(Sc2ccc(OC(=O)CCl)cc2)cc1 | 99% (active)
Nc1ccc2[nH]c3ccccc3c2c1 | 29% (inactive)
